This note sets out measurements from PubChem BioAssay (NCATS).

The structures appear in SMILES notation. Records with an inconclusive call do not appear. Where a call stands in place of a potency, no number is given. The source made the active and inactive calls. The call rests on the fitted dose curve; in most records, active means well fitted inhibition curve with a large enough effect; inconclusive means small, poorly fitted or top-dose-only effect; inactive means flat fitted curve, though single readings scatter.

Chain of Calcium and integrin-binding protein 1 (Homo sapiens) (Q99828 whole entry, looked up): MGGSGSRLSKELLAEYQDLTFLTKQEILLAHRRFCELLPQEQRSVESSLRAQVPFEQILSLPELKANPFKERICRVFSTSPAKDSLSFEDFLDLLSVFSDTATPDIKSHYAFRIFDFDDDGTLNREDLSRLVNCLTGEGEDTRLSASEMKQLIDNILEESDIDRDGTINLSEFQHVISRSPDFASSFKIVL

The target of the assay is Calcium and integrin-binding protein 1 (Homo sapiens) (UniProt Q99828). The experiment in a line: Primary qHTS for Identification of Calcium Integrin Binding Protein 1 (CIB1) Competitor (AID 1508620).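 Further: GST tagged CIB1 binding a fluorescein labelled alphaIIb integrin peptide tracer; top concentration of the series differs between compounds.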 The settings on record: CIB1-GST / FITC-alphaIIb peptide fluorescence polarization; series mostly up to 57.7 µM. The procedure, abridged:
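Fluorescence polarization competition: CIB1-GST (1 uM final) preincubated with compound 15 min at room temperature, then FITC-labeled alphaIIb peptide (100 nM final) added for another 15 min. Polarization read at Ex 480/Em 540.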
For `Cc1cn2c(N)c(Cl)cc(C(=O)NCC3CCN(CC(C)C)CC3)c2n1`, the Potency entry is “inactive”.

Take `CC1CCC2(C)C(CC(O)C(O)C23CO3)C1(C)CCC1=CC(=O)OC1O` (stereo unspecified): the Potency result was “inactive”.

Consider `CC1=C2C3OC(=O)C(C)C3(O)CCC2(C)CCC1=O` (stereo unspecified), for which the Potency entry was “inactive”.

Regarding `CC(=O)c1c(C)cc(O)cc1O[C@@H]1O[C@H](CO)[C@@H](O)[C@H](O)[C@H]1O`, the Potency entry is “inactive”.

For `CC(C)CC(=O)O[C@@H]1OC=C(CO[C@@H]2O[C@H](CO[C@@H]3O[C@H](CO)[C@@H](O)[C@H](O)[C@H]3O)[C@@H](O)[C@H](O)[C@H]2O)[C@H]2C[C@H](O)[C@@H](CO)[C@@H]12`, the Potency entry was “inactive”.

Regarding `COCC(=O)N1CCc2cc(-c3csc(NC(=O)c4cc(OC)cc(OC)c4)n3)ccc21`, the Potency result was “inactive”.

With `COc1ccc(C2=CC(=O)OC2Cc2ccc(O)cc2)c(O)c1` (stereo unspecified), the Potency entry was “inactive”.

In the case of `C[C@@H]1O[C@@H](OC[C@H]2O[C@@H](OCC3CCC4CC3C4(C)C)[C@H](O)[C@@H](O)[C@@H]2O)[C@H](O)[C@H](O)[C@H]1O` (stereo partly specified), the Potency result was “inactive”.

For `C#Cc1cnc2[nH]c(=O)n(C(CC)CC)c2n1`, the Potency result is “inactive”.

Take `COc1ncc(-c2ccc3c(Nc4cc(Oc5cc(F)cc(F)c5)cc(C(=O)O)c4)c(S(=O)(=O)NC4CC4)cnc3c2)c(OC)n1`: the Potency result is “inactive”.

In the case of `C[C@@H]1O[C@@H](O[C@H]2[C@H](O[C@H]3CC[C@@]4(C)C(CC[C@]5(C)C4CC=C4[C@@H]6CC(C)(C)CC[C@]6(C(=O)O)CC[C@]45C)[C@]3(C)CO)OC[C@H](O)[C@@H]2O)[C@H](O)[C@H](O[C@@H]2OC[C@@H](O)[C@H](O)[C@H]2O)[C@H]1O` (stereo partly specified), the Potency result was “inactive”.
